The panel holds about 83,000 compounds, 20% with a hit somewhere; the sample as a whole holds those more often.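 Cell lines were cultured in 96-well plates, exposed to a single compound concentration, and assessed for percent growth 48 hours later.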 A number with no mark means an inactive call. Calls of active or inactive are those of the source. The calls were made as follows: active = growth percent below 10; inactive = the rest.

For this experiment, the system named is HL-60(TB) leukemia. The experiment can be described thus: NCI-60 one-dose screen, 48 h (100 = growth as untreated, 0 = no growth, -100 = all killed). The settings on record: 10 µM unless noted.
As for `CCn1cc2c(cc1=O)-c1nc3ccccc3c3ccnc(c13)C2=O`, the growth was 93.9%.

Take `CC(C)N(CCOc1ccc(-c2nc3sccn3c2-c2ccnc(S(C)(=O)=O)n2)cc1)C(C)C`: the growth was 85.8%.

Turning to `c1csc(-c2cnc3nonc3n2)c1`, the growth is 1.96% (active).

As for `COc1cc2c(Nc3ccc(NC(=O)Nc4ccc(Cl)c(C(F)(F)F)c4)c(Cl)c3)ncnc2cc1OCCCN1CCN(C)CC1`, the growth is -56.4% (active).

As for `Oc1ccccc1/C=N/N=C\c1ccccc1Cl`, the growth is 30.9%.

Turning to `Nc1nc(Cl)cc(NCCCCNc2cc(Cl)nc(N)n2)n1`, the growth was 101%.

For the compound `CN(C)S(=O)(=O)Oc1ccc(-c2sc3cc(OS(=O)(=O)N(C)C)ccc3c2C(=O)c2ccc(OCCN3CCCCC3)cc2)cc1`, the growth was 53.2%.

On to `CCCCCCNC(=O)Oc1ccc(/C(=C(\C)c2ccc(OC)cc2)c2ccc(OCCN3CCCCC3)cc2)cc1`, for which the growth was 46.3%.

As for `Nc1ncnc2c1C(c1ccc([N+](=O)[O-])cc1)c1sc3c(F)cccc3c1O2` (stereo not given), the growth was 97.2%.

`COc1cc2c(c(OC)c1OC)C(=O)CC(c1cccc(C(=O)Nc3ccc(Br)cc3)c1)O2` (stereo not given): the growth was 13.8%.

`CC(=O)C(/C=N/C(N)=O)=C(/C)O`: the growth is 104%.

For `CC(C)C1=NOC(=O)C1=Cc1cn(-c2ccccc2)nc1-c1ccc(F)cc1`, the growth was -34.9% (active).

Consider `COc1ccc(S(=O)(=O)NCCCNc2nccc(-n3ccc4cccnc43)n2)cc1`, for which the growth was 104%.

Consider `COc1ccc(NS(=O)(=O)c2ccc(-c3cnc(C4CC4)o3)cc2)cc1`, for which the growth is 76.3%.

As to `COC(=O)c1cccc([N+](=O)[O-])c1`, the growth was 121%.

Consider `CC(C)N(CCOC(=O)Nc1ccccc1Cl)C(C)C`, for which the growth is 103%.

Consider `COc1cc(OC)c(/C=C/C(=O)c2ccc(Nc3ncnc4ccccc34)cc2)c(OC)c1`, for which the growth is 2.85% (active).

Regarding `COc1cc(CNCCCN2C(=O)c3ccc4c5c(ccc(c35)C2=O)C(=O)N(CCCNCc2cc(OC)c(OC)c(OC)c2)C4=O)cc(OC)c1OC`, the growth was -35.8% (active).

On to `Nc1nc(Nc2ccccc2)c2ncn(Cc3ccc4c(c3)OCO4)c2n1`, for which the growth was 25.1%.

Take `CCc1ccc(Nc2cc(C)c3ccc(O)cc3n2)cc1`: the growth was 33.9%.

On to `O=C(/C=C/c1c(Cl)nc2sccn12)c1ccc(F)c(F)c1`, for which the growth was 78.3%.

For the compound `[O-]/[N+](=C\C=C\c1ccccc1)c1ccccc1`, the growth was 82.3%.

Take `COc1ccc(NC(=O)c2sc3nc4c(cc3c2N)CCCC4)cc1`: the growth was -14.6% (active).

As for `COc1ccc(C2=NN(C(=O)c3ccc(S(C)(=O)=O)cc3)C(c3ccc(OC)c(OC)c3)C2)c(OC)c1` (stereo not given), the growth was 69%.

Consider `C=C(C)[C@H]1CC/C(C)=C/CC[C@]2(C)O[C@H]2CC/C(COC(=O)[C@@H](OC(C)=O)[C@H](NC(=O)c2ccccc2)c2ccccc2)=C\[C@@H]1O`, for which the growth was 91%.

With `O=C(NCCCNC(=O)OCc1ccc2c(Br)cc(Br)c(O)c2n1)OCc1ccc2c(Br)cc(Br)c(O)c2n1`, the growth is -25.4% (active).

As to `Cc1cc(C)nc(NC(N)=NCCc2ccccc2)n1`, the growth is 56.9%.

As for `CCCCCCCCNc1cccc2c1C(=O)c1ccccc1C2=O`, the growth was 73%.

`Cc1c(Cl)c(C)c(Cc2c(C)c(Cl)c(C)c(Cl)c2O)c(O)c1Cl`: the growth is 10.3%.

As to `COC1C(O)CC(OC2CC(OC3CC(O[C@@H]4C(=O)c5c(cc6cc(OC7CC(OC8CC(O)C(O)C(C)O8)C(O)C(C)O7)c(C)c(O)c6c5O)CC4[C@H](OC)[C@@H](O)C(C)=O)OC(C)C3O)OC(C)C2O)OC1C` (stereo not given in full), the growth was 14.3%.

As for `Cc1cc(Cl)ccc1Nc1nc(C(F)(F)F)ccc1C(=O)N/N=C/c1ccc(Cl)cc1`, the growth was -33.8% (active).

Consider `Cc1cc2nc3c4cc(N)ccc4n(CCN(C)C)c3nc2cc1C`, for which the growth is 4.7% (active).

In the case of `O=C(Nc1cccnc1Nc1ccccc1)c1cn(Cc2cccc(Oc3ccccc3)c2)nn1`, the growth was 18.9%.

For the compound `C/C(=N/N=C(N)N)c1ccc(Cl)cc1`, the growth is 171%.

On to `CC1(C)C2CCC1(C)C1(C2)OCCS1` (stereo not given), for which the growth is 91.3%.

On to `C=C1C(=O)O[C@H]2[C@H]1CC/C(COC(=O)NCCc1c[nH]c3ccc(Cl)cc13)=C\CC[C@@]1(C)O[C@@H]21`, for which the growth was -26.2% (active).

As for `COc1cc(NC(=O)c2cc3ccccc3cc2O)c(OC)cc1Cl`, the growth is -29.2% (active).

Consider `C#CCNC(=O)[C@]1(C)CCC[C@@]2(C)[C@H]1CC=C1C=C(C(C)C)CC[C@@H]12`, for which the growth was 131%.

Consider `CC(C)OC(=O)c1ccc([N+](=O)[O-])cc1`, for which the growth was 121%.

Consider `C=C(C)[C@@H]1CC[C@]2(C(=O)NCCCO)CC[C@]3(C)[C@H](CC[C@@H]4[C@@]5(C)CCCNC(C)(C)[C@@H]5CC[C@]43C)[C@@H]12`, for which the growth is 34.1%.

For the origin of these results see PubChem BioAssay (NCI).
